This note sets out measurements from article PMC5540273 (PLoS ONE, 2017).

Among the test systems are HPK1; HUNK; ICK; IGF1R; INSRR; INSR; IRAK1; IRAK3; IRAK4; ITK.
Common to all, as to details: concentration: 1 μM, replicates: in singlicate; n = 1
The subject of another experiment is T1, IKK-alpha.
T1 construct: gene CHUK

For the next experiment, the system named is T2, IKK-beta.
T2 construct: gene IKBKB

For a further experiment, the system named is T3, IKK-epsilon.
T3 construct: gene IKBKE

Experiment [1] relates to JAK1(JH1domain-catalytic).
The test system of experiment [2] is JAK1(JH2domain-pseudokinase).
In experiment [3] the test system is JAK2(JH1domain-catalytic).
The subject of experiment [4] is JAK3(JH1domain-catalytic).
In the next experiment the test system is T4, JNK1.
T4 construct: gene MAPK8

The next experiment deals with T5, JNK2.
T5 construct: gene MAPK9

For a further experiment, the system named is T6, JNK3.
T6 construct: gene MAPK10
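Further: KINOMEscan kinase panel screen.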

For `Cc1nnc(-c2ccc(C)c(-c3ccc(C(=O)Nc4ccc(NS(C)(=O)=O)cc4)cc3)c2)o1` [GW702865], the “%Inh” value is listed as 0% in the experiment with HPK1; 15% in the experiment on HUNK; 0% with ICK; 17% in the experiment on IGF1R; 0% in the experiment with IKK-alpha; 0% in the experiment on IKK-beta. Further, the “%Inh” value in the experiment on IKK-epsilon was found to be 31%; in the experiment with INSRR it was 0%; in the experiment with INSR, 0%; in the experiment on IRAK1, 17%; in the experiment on IRAK3, 0%; in the experiment with IRAK4, 0%. The “%Inh” value with ITK was 0%; in experiment [1], 9%; in [2], 0%; in experiment [3], 0%; in experiment [4] it was 0%; in the experiment on JNK1, 0%. Further, the “%Inh” value with JNK2 and with JNK3 was 0% throughout.

For the compound `COc1ccc(Nc2ncc(C#N)c(Nc3ccccc3C(N)=O)n2)cc1N1CCN(C)CC1.Cl` [GSK1558669], the “%Inh” value in the experiment on HPK1 is listed as 96.4%; with HUNK, 0%; in the experiment on ICK, 97.6%; in the experiment with IGF1R, 99.6%; in the experiment with IKK-alpha it was 97.8%; with IKK-beta it was 88%. Moreover, the “%Inh” value in the experiment with IKK-epsilon turned out to be 93.8%; in the experiment with INSRR, 100%; with INSR, 99.9%; with IRAK1, 99.8%; in the experiment on IRAK3 it was 100%; in the experiment on IRAK4 it was 99.4%. The “%Inh” value in the experiment with ITK was 99.8%; in experiment [1] it was 0%; in experiment [2], 99.9%; in [3], 99.1%; in experiment [4] it was 98.8%; in the experiment with JNK1 it was 99.5%. Besides, the “%Inh” value with JNK2 was 100%; in the experiment on JNK3, 99.9%.

Regarding `CNc1ncnc2[nH]ncc12` [SKF-18355], the “%Inh” value in the experiment on HPK1 came to 0%; in the experiment on HUNK it was 34%; in the experiment on ICK, 0%; in the experiment on IGF1R, 0%; in the experiment with IKK-alpha, 0%; with IKK-beta, 0%. Moreover, the “%Inh” value with IKK-epsilon is reported as 0%; in the experiment with INSRR, 0%; in the experiment on INSR, 7%; in the experiment on IRAK1, 9%; in the experiment on IRAK3, 0%; in the experiment on IRAK4, 0%. The “%Inh” value with ITK amounted to 0%; in experiment [1], 0%; in [2] it was 31%; in [3], 20%; in experiment [4], 2%; with JNK1, 8%. Moreover, the figures for the “%Inh” value with JNK2 and in the experiment with JNK3 were 1% and 0%, respectively.

Consider `c1ccc(-c2cc(-c3c[nH]nc3-c3ccccn3)ccn2)cc1` [GW576604], for which the “%Inh” value in the experiment with HPK1 is recorded as 25%; with HUNK, 16%; in the experiment on ICK, 0%; in the experiment on IGF1R, 19%; in the experiment with IKK-alpha, 0%; in the experiment with IKK-beta, 0%. Moreover, the “%Inh” value in the experiment with IKK-epsilon is recorded as 0%; in the experiment with INSRR, 0%; with INSR it was 2%; in the experiment on IRAK1, 7%; in the experiment with IRAK3, 0%; with IRAK4, 9%. For the same compound, the “%Inh” value in the experiment on ITK is 3%; in experiment [1], 17%; in experiment [2] it was 0%; in experiment [3], 6%; in experiment [4] it was 0%; in the experiment on JNK1, 35%. In addition, the “%Inh” value came out at 65% with JNK2 and 70% in the experiment with JNK3.

For the compound `COc1cc2c(cc1OC[C@@H](O)CO)ncc1c3ccc(C#N)cc3[nH]c21`, the “%Inh” value with HPK1 turned out to be 0%; in the experiment on HUNK, 0%; in the experiment on ICK, 0%; in the experiment on IGF1R it was 0%; in the experiment with IKK-alpha, 51%; with IKK-beta, 35%. In addition, the “%Inh” value with IKK-epsilon is listed as 40%; with INSRR it was 0%; in the experiment with INSR, 0%; in the experiment on IRAK1 it was 97.2%; in the experiment with IRAK3 it was 67%; in the experiment with IRAK4 it was 99.9%. The “%Inh” value in the experiment with ITK was found to be 13%; in experiment [1], 0%; in experiment [2], 11%; in [3], 3%; in experiment [4], 59%; in the experiment with JNK1, 15%. Moreover, the “%Inh” value with JNK2 and in the experiment with JNK3 was 0% throughout.

`COc1ccc(COc2cc(-n3cnc4ccccc43)sc2C(N)=O)cc1` [GSK1024304]: the “%Inh” value is given as 45% with HPK1; 14% with HUNK; 0% with ICK; 8% in the experiment on IGF1R; 0% with IKK-alpha; 17% with IKK-beta. In addition, the “%Inh” value with IKK-epsilon worked out at 0%; with INSRR, 0%; with INSR, 13%; in the experiment with IRAK1, 0%; with IRAK3 it was 2%; with IRAK4 it was 2%. Moreover, the “%Inh” value in the experiment with ITK was 14%; in [1], 0%; in experiment [2], 0%; in [3] it was 0%; in experiment [4], 0%; with JNK1 it was 18%. Moreover, the “%Inh” value in the experiment on JNK2 was 33%; with JNK3 it was 10%.

As for `O=C(NCCNc1ccnc(Nc2ccc(F)cc2)n1)c1cc2ccccc2s1` [GSK1379874], the “%Inh” value in the experiment with HPK1 is listed as 33%; in the experiment with HUNK it was 12%; in the experiment on ICK, 0%; in the experiment on IGF1R, 0%; in the experiment on IKK-alpha, 0%; with IKK-beta, 0%. Also, the “%Inh” value in the experiment with IKK-epsilon is 22%; in the experiment with INSRR, 0%; in the experiment on INSR, 0%; with IRAK1, 16%; with IRAK3, 0%; in the experiment with IRAK4 it was 10%. The “%Inh” value in the experiment on ITK worked out at 6%; in experiment [1], 12%; in experiment [2], 0%; in [3] it was 0%; in [4], 0%; in the experiment with JNK1 it was 13%. In addition, the “%Inh” value with JNK2 and in the experiment on JNK3 was 0% each time.

Take `N#Cc1ccc(-c2cc(-c3c[nH]nc3-c3ccccn3)ccn2)cc1` [GW693028]: the “%Inh” value with HPK1 was 38%; in the experiment with HUNK, 0%; in the experiment with ICK it was 11%; in the experiment with IGF1R, 22%; in the experiment on IKK-alpha it was 25%; in the experiment with IKK-beta, 19%. The “%Inh” value is given as 0% in the experiment with IKK-epsilon; 0% with INSRR; 1% in the experiment on INSR; 39% in the experiment with IRAK1; 0% in the experiment with IRAK3; 22% in the experiment with IRAK4. Also, the “%Inh” value came to 9% in the experiment with ITK; 22% in experiment [1]; 0% in experiment [2]; 9% in experiment [3]; 0% in experiment [4]; 34% in the experiment on JNK1. Moreover, the “%Inh” value worked out at 59% in the experiment with JNK2 and 69% in the experiment on JNK3.

As for `Cc1nnc(-c2ccc3occ(-c4ccc(C(C)O)cc4)c3c2)o1` (centres unmarked), the “%Inh” value with HPK1 is 0%; with HUNK, 0%; in the experiment on ICK it was 0%; in the experiment on IGF1R, 9%; in the experiment with IKK-alpha, 0%; in the experiment on IKK-beta it was 2%. For the same compound, the “%Inh” value was found to be 3% in the experiment with IKK-epsilon; 6% with INSRR; 11% in the experiment on INSR; 31% in the experiment with IRAK1; 1% in the experiment on IRAK3; 32% with IRAK4. The “%Inh” value with ITK is 14%; in experiment [1] it was 0%; in experiment [2], 5%; in [3] it was 6%; in experiment [4] it was 9%; in the experiment on JNK1, 2%. The “%Inh” value with JNK2 and in the experiment with JNK3 was 0% in each case.

Turning to `NCC(NC(=O)c1cc(-c2cn[nH]c2)c(-c2ccnc3[nH]ccc23)s1)c1ccccc1.O=C(O)C(F)(F)F.O=C(O)C(F)(F)F` (centres unmarked) [GSK1325775], the “%Inh” value worked out at 63% with HPK1; 0% with HUNK; 3% in the experiment on ICK; 0% in the experiment with IGF1R; 54% in the experiment with IKK-alpha; 79% in the experiment on IKK-beta. Moreover, the “%Inh” value is recorded as 24% in the experiment with IKK-epsilon; 0% in the experiment with INSRR; 3% in the experiment on INSR; 93.6% in the experiment with IRAK1; 0% in the experiment with IRAK3; 21% with IRAK4. The “%Inh” value in the experiment on ITK came out at 7%; in experiment [1], 45%; in experiment [2] it was 11%; in experiment [3] it was 95.7%; in [4], 100%; in the experiment on JNK1, 40%. The “%Inh” value with JNK2 came to 7%; in the experiment on JNK3, 12%.
